# Screens as filed in PubChem.
# NS1 function inh: qHTS Assay for Inhibitors of Influenza NS1 Protein Function | Potency, µM (highest dose often 46.1 µM), inactives show at the top dose activity, positive = more growth | 0.4% of 270,000 active; calls by dose curve; further: potency means the concentration at half of the fitted maximal effect; actives are rising curves; nearly all actives have a fitted effect of over 50% in size
#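 S. cerevisiae expressing influenza A NS1, grown in glucose, washed, then diluted 1:100 into pH 6.0 -URA galactose medium with 23 nl compound. Growth recovery read as OD600; NS1-free strain serves as control.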
# AmpC inh no detg: qHTS Inhibitors of AmpC Beta-Lactamase (assay without detergent) | AmpC nitrocefin hydrolysis, absorbance 480 nm, 0.0001% Triton | AID 485341, 2010 | Potency, µM (top dose mostly 57.1 µM), for inactives: at the highest dose activity change, negative = inhibition, usual class: inhibitors | 0.52% of 330,000 active;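 further: potency means the concentration at half of the fitted maximal effect; plate controls were no compound for no effect and no enzyme for full effect; nearly all actives have a fitted effect of over 20% in size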
# Target sequence (P00811 whole entry, looked up): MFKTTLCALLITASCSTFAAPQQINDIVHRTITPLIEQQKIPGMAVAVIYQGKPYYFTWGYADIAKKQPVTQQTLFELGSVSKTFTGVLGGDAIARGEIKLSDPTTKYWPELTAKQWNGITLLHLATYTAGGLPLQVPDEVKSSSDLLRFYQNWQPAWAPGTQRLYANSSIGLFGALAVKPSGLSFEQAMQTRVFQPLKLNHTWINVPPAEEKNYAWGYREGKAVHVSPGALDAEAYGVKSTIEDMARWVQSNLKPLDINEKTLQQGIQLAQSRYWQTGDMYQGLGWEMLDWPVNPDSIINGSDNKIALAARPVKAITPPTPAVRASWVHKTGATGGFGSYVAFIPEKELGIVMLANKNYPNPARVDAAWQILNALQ
#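 20 mM phosphate pH 7.0 + 0.01% (detergent screen) or 0.0001% Triton X-100; 5.3 nM AmpC reagent; cpd preinc 15 min RT; nitrocefin (800 uM stock) to start; A480 q20 s × 4 min; Activity was normalised to no-enzyme and no-compound control wells.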
# AmpC detergent: qHTS Inhibitors of AmpC Beta-Lactamase (assay with detergent). P00811. AID 485294, 2010. Potency, µM (highest dose often 114 µM), for inactives: at the highest dose activity change, negative = inhibition, usual class: inhibitors. AmpC hydrolysis of nitrocefin, absorbance 480 nm, 0.01% Triton. 0.041% of 370,000 active;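 further: potency means the concentration at half of the fitted maximal effect; 0% = no-compound wells and -100% = no-enzyme wells; nearly all actives have a fitted effect of over 25% in size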
#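 AmpC (5.3 nM in the dispensed reagent) in 20 mM phosphate pH 7.0 with 0.01% (detergent screen) or 0.0001% Triton X-100 was preincubated with compounds for 15 min at room temperature. Nitrocefin was then added from an 800 uM solution, and hydrolysis was followed at 480 nm.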
# Shiga toxin inh: A qHTS for Small Molecule Inhibitors of Shiga Toxin; Vero cells, Shiga toxin protein synthesis inhibition reporter; inhibition, % at 38.7 µM; 9.2% of 290,000 active; AID 2315, 2010; in the data active means inhibition mostly above about 28%, no sharp cut-off; inactive means mostly below about 43%; further: 0% is about no effect
# CHX counter: Cycloheximide Counterscreen for Small Molecule Inhibitors of Shiga Toxin | cell reporter, cycloheximide protein synthesis inhibition counterscreen | max response, % | 12% of 300,000 active | AID 2314, 2010; in the data active means max response mostly above about 13%, no sharp cut-off; inactive means mostly below about 14%; further: read at 38.3 µM for the half of the compounds with a filed dose; 0% is about no effect
# Starred values were filed as active, the others as inactive; ? = inconclusive; . = no result shown; [ ] = dose if it differs, or a comment. This is one part of a sample in which hits are shown more often than they occur. Unless noted, the call rests on the fitted dose curve; in most records, active means well fitted curve in the direction sought with a large enough effect; inconclusive means small, poorly fitted or top-dose-only effect, or another doubt; inactive means no such curve, though single readings can be large; an effect the other way counts as inactive or inconclusive.
SMILES,NS1 function inh,AmpC inh no detg,AmpC detergent,Shiga toxin inh,CHX counter
c1ccc2sc(Sc3ncnc4sccc34)nc2c1,-25.3%,-15.5%,-8.4%,45.9*,41.6*
Cc1cc(-c2nnc3n2N=C(c2ccc(F)cc2)CS3)n[nH]1,0.6%,-15.7%,-10.1%,-0.9,0.5
CC(C)(C)c1cc(-n2ccnc2)n2ncc(-c3ccc(Cl)cc3)c2n1,9.8%,-10.4%,5.5%,59.4*,39.6*
O=c1c(O)cccc2cc(O)c(O)c(O)c12,-41.2%,10µM*,?,3.6,0.7
COc1ccc(-c2noc(CNC(=O)CCCN3C(=O)[C@H]4CC=CC[C@H]4C3=O)n2)cc1,-3.1%,32.2%,4.8%,15.1,18.1*
Cn1c(C(=O)NC2CCCCC2)cc2sccc21,-11.7%,-10.5%,?,50.5,28.7*
O=C1c2sc3nc4c(c(=O)n3c2C(=O)N1c1ccccc1)CCC4,-131.5%,-30.0%,-2.5%,46.8*,6.0
COCCN1CCN(C(=O)c2cc(COc3ccc(F)c(F)c3)on2)CC1,-2.9%,72.0%,1.9%,25.8,26.9*
CC1(C)CC(=O)c2c(O)cc(OCc3ccc(Br)cc3)cc2O1,5.4%,-17.1%,-0.1%,69.6*,48.6*
CCOc1ccccc1C(=O)N(Cc1ccc(C)o1)C1CCS(=O)(=O)C1 (stereo unspecified),-4.8%,-5.2%,-9.2%,2.8,-7.8
Cc1ccc(S(=O)(=O)CCSc2nccn2C)cc1,-1.0%,91.4%,-7.9%,-1.4,2.0
Cc1cc(C)nc(Nc2n[nH]c(-c3ccc(N)cc3)n2)n1,-1.0%,-38.8%,?,72.4*,35.6*
Cc1cc(C)cc(Nc2nc3ccc(C)cc3n3cnnc23)c1,1.2%,-4.3%,2.1%,-4.0,-2.7
Nn1c(SCc2cccc(F)c2)nnc1-c1cccnc1,0.9%,18.9%,3.9%,24.4,13.9
O=C(O)C/C=C\CC(=O)O,0.3%,.,.,.,.
Cc1cc(C(=O)OCC(=O)N2CCc3ccccc32)c(C)o1,0.7%,-22.2%,?,37.0,25.1*
Oc1ccc(/C=N/Nc2nccnc2Cl)c(O)c1,-99.3%,-23.1%,7.9%,123.9*,49.1*
CCOC(=O)c1sc(NC(=O)/C=C/c2c(F)cccc2Cl)nc1C,5.2%,-31.7%,?,-7.2,40.5*
CCc1ccc(-c2csc(-c3c[nH]c4ccccc34)n2)cc1,-6.0%,-19.1%,-4.2%,38.4*,61.8*
C/C(=N\NC(=O)c1cccs1)c1ccc2ccccc2c1,-4.1%,-13.9%,-1.3%,41.3*,36.9*
CCOC(=O)CNC(=O)Cn1cnc2c(nnn2-c2ccc(OC)cc2)c1=O,-5.5%,2.5%,-0.2%,4.8,0.8
CCCOC1CCCN(C(=O)c2cc(COc3ccc(F)c(F)c3)on2)C1 (stereo unspecified),-5.0%,59.6%,?,109.3*,44.0*
Cc1cccc2cc(C#N)c(N3CCN(C)CC3)nc12,-10.8%,-11.9%,?,-7.4,0.4
COc1ccc(-n2nc(C)c3c(C(F)(F)F)cc(-c4cccnc4)nc32)cc1,.,.,19.0%,.,.
CCOC(=O)N1CCN(C(=O)COc2ccc3ccccc3c2Br)CC1,-19.7%,196.5%,4.3%,-5.4,0.4
SMILES,NS1 function inh,AmpC inh no detg,AmpC detergent,Shiga toxin inh,CHX counter
COc1cc(C(=O)N=c2sc3c(C)ccc(OC)c3n2C)cc(OC)c1OC,1.9%,-6.7%,-6.1%,39.1,13.0
CC(C)c1ccc(OCc2ccc(C(=O)NN3CCN(C)CC3)o2)cc1,2.3%,-1.6%[2.29 µM],-7.4%,169.6*,79.2*
CCOC(=O)c1ccc(Nc2sc(C(=O)c3cccc([N+](=O)[O-])c3)c(N)c2C#N)cc1,1.1%,-6.0%,3.5%,3.2,-1.5
O=C(NC1CCCCC1)c1ccccc1-c1ccccc1,-5.5%,-15.8%,-5.7%,-2.7,1.0
CC(=O)Nc1sc2c(c1C(N)=O)CCCC2,-4.7%,-16.4%,0.6%,-19.2,-8.2
CN(CCc1ccccn1)C(=O)CCc1nnc(CCCc2ccccc2)o1,0.0%,38.8%,8.3%,72.8*,45.0*
O=C(NCc1ccccc1)c1noc2c1CCCC2,-6.5%,-16.3%,-0.8%,34.1,44.5*
Cc1ccc(/C(N)=N/OC(=O)c2ccc3ccccc3c2)cc1,-31.9%,-27.4%,0.7%,10.2,12.1
COc1ccccc1/C=C/C(=O)NCC(=O)N/N=C/c1ccccc1,.,-18.0%,-7.0%,-3.6,8.9
CNC(=O)c1cc2ccccc2o1,11.7%,-11.0%,-0.6%,2.6,0.6
Cn1ccnc1SCC(=O)Nc1ccccc1,-0.6%,-13.2%,?,30.3,-2.5
O=C(Cc1ccccc1)NCC(=O)N1CCCCC1,3.9%,-0.5%,-0.1%,1.7,21.4
ClCCNc1nc2ccc(Cl)cc2[nH]1,-6.5%,-10.4%,2.0%,14.7,18.7*
CCc1ccc2oc(-c3cc(N)ccc3Cl)nc2c1,-58.5%,-1.1%,?,20.8,14.9*
CCN1C(=O)/C(=C2/C=Cc3ccccc3N2CC)SC1=S,.,-6.2%,2.9%,80.7,14.4*
COC(=O)Cn1c(=O)c2c(nc3n2CCN3c2ccc(F)cc2)n(C)c1=O,.,.,6.8%,.,.
O=C(Cn1cnc2ccccc2c1=O)c1ccccc1,-3.3%,-10.2%,-13.4%,78.4*,38.8*
Cc1ccc(/C=C/C(=O)c2ccccc2O)cc1,-9.4%,-24.9%,0.2%,87.7*,39.7*
CCOC(=O)CNC(=O)CSc1ncnc2c1cnn2-c1ccccc1,9.4%,3.6%,-3.0%,-6.0,8.5
CCc1ccc(NC(=O)c2cnn3ccccc23)cc1,-10.5%,-22.0%,?,4.4,43.1*
COc1ccc(CNC(=O)c2ccc(NC(=O)C3=CSCCO3)cc2)cc1,3.7%,-22.0%,2.9%,70.6*,27.5*
Cc1ccc(-c2cc(N)n3nc(-c4ccc(C)cc4)cc3n2)cc1,16.0%,-27.9%,1.8%,19.4,-1.2
Cc1ccnc(NC(=O)Cn2c(=O)oc3ccccc32)c1,12.7%,-16.6%,4.3%,60.3*,19.8*
